Laboratory results published in PubChem BioAssay AID687001 (Broad Institute, 2013).
Results with a measured potency or affinity are listed apart.

Each molecule was assayed against Protein S100-A4 (Homo sapiens) (UniProt P26447) (assay: human S100A4 peptide interaction inhibition curves – biochemical, fluorescence polarization, cherry-picked hits, dose response (AID 687001;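 also: 0% = DMSO neutral control wells and -100% = TFP positive control wells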)). Conditions: FP, S100A4/TAMRA-myosin IIA peptide binding; series mostly up to 11 µM; activity change, negative = inhibition: at the top concentration;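 active = signal-lowering compounds whose fitted half-maximal concentration is at or below twice the top tested dose in every run; inconclusive = runs disagree, flat 30 to 70% inhibition, or poor curve fit; inactive = the rest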.
Sequence of Protein S100-A4 (Homo sapiens) (P26447 whole entry, looked up): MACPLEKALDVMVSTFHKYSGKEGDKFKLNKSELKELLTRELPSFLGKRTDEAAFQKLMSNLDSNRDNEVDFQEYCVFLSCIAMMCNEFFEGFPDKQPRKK

Activity change, negative = inhibition, inactive:
C[C@H]1CN([C@@H](C)CO)C(=O)c2cccc(NC(=O)C3CC3)c2O[C@@H]1CN(C)Cc1ccc2c(c1)OCO2 0.419%
C[C@@H]1CCCCO[C@@H](CN(C)C(=O)C2CCCCC2)[C@@H](C)CN([C@H](C)CO)C(=O)c2cc(NC(=O)CCCCCC(=O)Nc3ccccc3N)ccc2O1 5.83% [at 10 µM]
CCOC(=O)N1CCN(S(=O)(=O)c2ccc(C)c(C(=O)NC3CCCCC3)c2)CC1 -0.87%
C[C@@H]1CN([C@@H](C)CO)C(=O)c2cc(NC(=O)c3ccncc3)ccc2O[C@@H]1CN(C)Cc1ccncc1 1.61%
Nc1c(C(=O)Nc2ccc3c(c2)OCCO3)nnn1Cc1ccc(F)cc1 -2.78%
O=C(CCC1CCN(C(=O)c2ccco2)CC1)NCc1ccc(F)cc1 -0.754%
C[C@@H]1CN([C@@H](C)CO)C(=O)c2cccc(NS(=O)(=O)c3ccc(F)cc3)c2O[C@H]1CN(C)C(=O)NC1CCCCC1 1.57%
CCCC(=O)Nc1ccc2c(c1)C(=O)N(C)C[C@H](OC)[C@H](C)CN(Cc1ccccc1)[C@H](C)CO2 4.6%
CCc1nn2c(=O)cc(COc3ccc(NC(=O)c4ccco4)cc3)nc2s1 27.9%
O=C(/C=C/c1cccc(Cl)c1)NCCCN1CCOCC1 -0.231%
OCCC1CN(Cc2ccc3c(c2)CCO3)CCN1Cc1ccc(F)cc1 (centres undefined) 7.23%
CN(CCC#N)C(=O)COC(=O)[C@H](Cc1ccccc1)N1C(=O)c2ccccc2C1=O 1.05%
COc1nnc(-c2ccc(C)c(S(N)(=O)=O)c2)c2ccccc12 -1.16%
Cc1cccc(NC(=O)CNC(=O)c2ccccc2Cl)n1 5.06%
Nc1cnccc1C(=O)O -26.8%
C[C@@H](NC(=O)C[C@@H]1CC[C@H](NC(=O)C2CCC2)[C@H](CO)O1)c1ccccc1 0.215%
C=CCn1c(C)nnc1SCC(=O)Nc1ccccc1C(=O)NC1CC1 -4.66%
CC(=O)N1CC(=O)N2[C@H](CO)[C@@H](c3ccc(-c4ccc(C#N)cc4)cc3)[C@H]2C1 8.56%
CCN(CC(=O)Nc1c(F)cccc1F)C(=O)c1ccc(OC)c(S(=O)(=O)NC2CCCC2)c1 -0.888%
COc1ccc(C(CNC(=O)C(=O)Nc2ccc3c(c2)OCCO3)N2CCN(C)CC2)cc1 (centres undefined) 0.731%
CCCNC(=O)C(Cc1ccc(C(F)(F)F)cc1)NC(=O)c1ccc2ccccc2n1 (centres undefined) -0.823%
O=C(C[C@H]1C=C[C@H](NC(=O)CCN2CCCCC2)[C@H](CO)O1)Nc1nccs1 1.99%
CN(C(=O)COC(=O)/C=C/c1ccc2c(c1)OCO2)c1c(N)n(Cc2ccccc2)c(=O)[nH]c1=O 4.55%
Cc1ccc(CN2C(=O)CSCC2(C)C(=O)Nc2c(C)cccc2C)cc1 (centres undefined) 2.37%
CCN(CC)C(=O)Cn1ccc(NC(C)=O)nc1=O 1.58%
CCCCCCCCNC(CO)(CO)CO -3.47%
O=C(Nc1cc(Cl)ccc1O)C1CC(c2c(F)cccc2Cl)=NO1 (centres undefined) 22.2%
S=c1[nH]nc(-c2cc(-c3ccsc3)n[nH]2)n1-c1ccccc1 6.13%
Cc1ccc(CCNC(=O)c2cc(-c3ccncc3)nc3ccc(S(=O)(=O)N4CCOCC4)cc23)cc1 2.7%
CCc1ccc(NC(=O)C(C)OC(=O)c2ccc(NS(=O)(=O)c3ccc(C)c([N+](=O)[O-])c3)cc2)cc1 (centres undefined) 15.1%
COc1ccc(OCC(=O)N2CCCC2=O)c([N+](=O)[O-])c1 5.77%
C[C@@H]1CN([C@H](C)CO)C(=O)c2cccc(NS(C)(=O)=O)c2O[C@@H]1CN(C)CC1CC1 -2.8%
CC(C)=CC(=O)O[C@@H]1Cc2cc3ccc(=O)oc3cc2OC1(C)C -0.654%
Cc1ccc(NC(=S)N(C)C)cc1C -3.01%
COc1ccc(C(CNC(=O)CNC(=O)c2ccc(F)cc2)N2CCCC2)cc1 (centres undefined) -0.057%
O=C(C[C@H]1CC[C@@H]2[C@H](COC[C@H](O)CN2C(=O)Nc2ccc3c(c2)OCO3)O1)N1CCN(c2ccccc2)CC1 5.56%
COc1cccc(CN2CC3(CN(C)C3)c3c([nH]c4cc(OC)ccc34)[C@@H]2CO)c1 7.39%
O=C(/C=C(\Nc1ccc(Cl)c(C(F)(F)F)c1)c1ccccc1)c1ccccc1 2.8%
C[C@@H]1CN([C@@H](C)CO)C(=O)c2cccc(NC(=O)C3CCOCC3)c2O[C@@H]1CN(C)Cc1ccc(C(=O)Nc2ccccc2N)cc1 20.1%
